The results in this text go back to PubChem BioAssay (Tox21).

Inconclusive results are not listed. A number with no mark means an inactive call. Calls of active or inactive are those of the source. Unless noted, the call rests on the fitted dose curve; in most records, active means well fitted curve in the direction sought with a large enough effect in the repeat runs; inconclusive means weak or mixed curves; inactive means no such curve, though single readings can be large; an effect the other way counts as inactive or inconclusive.

Assay [1] can be described thus: qHTS assay to identify small molecule agonists of the peroxisome proliferator-activated receptor delta (PPARd) signaling pathway - cell viability counter screen (AID 743211). Further: nearly all actives have a fitted effect of over 55% in size. Further: potency means the concentration at half of the fitted maximal effect. The following applies: PPARd-bla HEK293H viability, CellTiter-Glo luminescence, 17 h; series mostly up to 62.6 µM. The essentials: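 HEK293H PPARd-bla, 3000 cells/well; 5 h preincubation 37C/5% CO2; cpd in DMSO, 17 h 37C; B/G FRET substrate 2 h RT; CellTiter-Glo 30 min RT, luminescence.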
Background: qHTS replaces the single test concentration by a dilution series.

The nature of assay [2]: qHTS assay to identify small molecule antagonists of the peroxisome proliferator-activated receptor delta (PPARd) signaling pathway - cell viability counter screen (AID 743213). Further: nearly all actives have a fitted effect of over 50% in size. Further: potency means the concentration at half of the fitted maximal effect. The following applies: PPARd-bla HEK293H viability, CellTiter-Glo luminescence, 17 h; series mostly up to 62 µM. The essentials: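 In this counter screen, HEK293H cells carrying a UAS-beta-lactamase reporter are co-treated with test compounds and 300 nM L165041 (final) for 17 h at 37 C; cell viability is quantified by CellTiter-Glo luminescence.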

Assay [3] concerns the target Peroxisome proliferator-activated receptor delta (Homo sapiens) (UniProt Q03181). The assay can be described thus: qHTS assay to identify small molecule antagonists of the peroxisome proliferator-activated receptor delta (PPARd) signaling pathway (AID 743215; active means well fitted inhibition curve with a large enough effect in the signal ratio in the repeat runs, not every such curve was filed as active; the % refers to the signal ratio;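 further: cells stimulated with agonist L165041 at 300 nM final during compound exposure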). The conditions noted are these: HEK293H PPARd-UAS-bla, beta-lactamase FRET ratio, antagonist, 17 h; series mostly up to 62 µM. The procedure, abridged:
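Agonist L165041 (300 nM final) added with compound to PPARd-bla HEK293H UAS-bla reporter cells; 17 h incubation at 37 C. Read-out: LiveBLAzer FRET substrate, 2 h at room temperature, fluorescence intensity.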

A short description of assay [4]: qHTS assay to identify small molecule agonists of the farnesoid-X-receptor (FXR) signaling pathway - cell viability counter screen (AID 743218). Further: nearly all actives have a fitted effect of over 45% in size. Further: potency means the concentration at half of the fitted maximal effect. The conditions noted are these: FXR-bla HEK293T viability, CellTiter-Glo luminescence, 16 h; series mostly up to 62.6 µM. The essentials: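 Viability counter screen in the same wells: CellTiter-Glo luminescence, 30 min room-temperature incubation, measured after the beta-lactamase read. Cells were GeneBLAzer FXR-UAS-bla HEK 293T, compound-treated 16 h at 37C.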

Assay [5] in a line: qHTS assay to identify small molecule antagonists of the farnesoid-X-receptor (FXR) signaling pathway - cell viability counter screen (AID 743221; active means well fitted cell-killing curve with a large enough effect in the repeat runs, not every such curve was filed as active; further: nearly all actives have a fitted effect of over 50% in size). The conditions noted are these: FXR-bla HEK293T viability, CellTiter-Glo luminescence, 16 h; series mostly up to 62.6 µM. The essentials: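 Luminescence from CellTiter-Glo measures cytotoxicity in GeneBLAzer FXR-UAS-bla HEK 293T cells. Cells were exposed to compounds with 50 uM chenodeoxycholic acid (final) for 16 h at 37 C, in wells also used for the reporter readout.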

Assay [6] deals with Vitamin D3 receptor (Homo sapiens) (UniProt P11473). The assay can be described thus: qHTS assay to identify small molecule agonists of the vitamin D receptor (VDR) signaling pathway (AID 743222; calls by dose curve). The conditions noted are these: HEK293T VDR-UAS-bla, beta-lactamase FRET ratio, 16 h; series mostly up to 63.5 µM. The essentials:
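Agonist mode, beta-lactamase reporter: fluorescence from LiveBLAzer B/G FRET substrate (2 h, room temperature) read after 16 h compound treatment at 37 C of VDR-bla cells, which were pre-incubated 4 h after seeding.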

Assay [7] shares this target. The assay can be described thus: qHTS assay to identify small molecule antagonists of the vitamin D receptor (VDR) signaling pathway (AID 743223; active means well fitted inhibition curve with a large enough effect in the signal ratio in the repeat runs, not every such curve was filed as active; the % refers to the signal ratio). The conditions noted are these: VDR-UAS-bla HEK293T, beta-lactamase FRET ratio, 16 h; series mostly up to 61 µM. The procedure, abridged: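 Antagonist mode uses 1alpha,25-dihydroxyvitamin D3 at 3 nM final as stimulus. VDR-bla cells receive compounds in DMSO, incubate 16 h at 37C, then a beta-lactamase FRET substrate for 2 h at room temperature before fluorescence measurement.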

Assay [8] has as its target Bile acid receptor (Homo sapiens) (UniProt Q96RI1). The assay is described as follows: qHTS assay to identify small molecule antagonists of the farnesoid-X-receptor (FXR) signaling pathway (AID 743217; active means well fitted inhibition curve with a large enough effect in the signal ratio in the repeat runs, not every such curve was filed as active; the % refers to the signal ratio). The following applies: HEK293T FXR-UAS-bla, beta-lactamase ratio, CDCA-stimulated, 16 h; series mostly up to 62.6 µM. The essentials: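 Antagonist mode: chenodeoxycholic acid at 50 uM final stimulates a UAS-driven beta-lactamase reporter in HEK 293T FXR-bla cells during 16 h, 37C compound exposure. Read-out is FRET substrate fluorescence after 2 h at room temperature.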

Assay [9] has the same target. The assay can be described thus: qHTS assay to identify small molecule agonists of the farnesoid-X-receptor (FXR) signaling pathway (AID 743220; active means well fitted activation curve with a large enough effect in the signal ratio in the repeat runs, not every such curve was filed as active; the % refers to the signal ratio). The conditions noted are these: HEK293T FXR-UAS-bla, beta-lactamase FRET ratio, 16 h; series mostly up to 62.6 µM. The procedure, abridged: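 FXR-UAS-bla HEK 293T cells carrying a UAS-driven beta-lactamase reporter were plated for 5 h at 37C/5% CO2, then exposed to DMSO-dissolved Tox21 10K compounds for 16 h at 37C. A LiveBLAzer B/G FRET substrate was loaded for 2 h at room temperature before fluorescence reading.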

Assay [10] deals with Peroxisome proliferator-activated receptor delta (Homo sapiens) (UniProt Q03181). The assay is described as follows: qHTS assay to identify small molecule agonists of the peroxisome proliferator-activated receptor delta (PPARd) signaling pathway (AID 743212; calls by dose curve). The following applies: HEK293H PPARd-UAS-bla, beta-lactamase FRET ratio, 17 h; series mostly up to 62.6 µM. The essentials: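 Steps: seed PPARd-bla HEK293H cells; incubate 5 h, 37 C, 5% CO2; add compounds in DMSO; incubate, 37 C; add LiveBLAzer B/G FRET substrate; hold 2 h at room temperature; measure fluorescence.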
Chain of Peroxisome proliferator-activated receptor delta (Homo sapiens) (Q03181 whole entry, looked up): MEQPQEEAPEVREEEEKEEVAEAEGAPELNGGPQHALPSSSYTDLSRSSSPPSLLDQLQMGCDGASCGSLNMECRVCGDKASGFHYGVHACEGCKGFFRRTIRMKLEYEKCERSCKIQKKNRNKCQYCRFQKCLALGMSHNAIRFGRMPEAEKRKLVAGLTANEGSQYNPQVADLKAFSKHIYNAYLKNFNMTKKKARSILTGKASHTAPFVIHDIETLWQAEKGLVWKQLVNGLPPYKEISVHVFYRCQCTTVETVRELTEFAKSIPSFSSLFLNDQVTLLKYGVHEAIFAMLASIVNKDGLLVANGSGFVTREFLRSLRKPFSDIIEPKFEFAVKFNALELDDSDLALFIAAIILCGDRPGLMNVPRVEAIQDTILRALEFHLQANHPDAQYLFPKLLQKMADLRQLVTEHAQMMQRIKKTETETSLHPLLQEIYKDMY

Chain of Bile acid receptor (Homo sapiens) (Q96RI1 whole entry, looked up): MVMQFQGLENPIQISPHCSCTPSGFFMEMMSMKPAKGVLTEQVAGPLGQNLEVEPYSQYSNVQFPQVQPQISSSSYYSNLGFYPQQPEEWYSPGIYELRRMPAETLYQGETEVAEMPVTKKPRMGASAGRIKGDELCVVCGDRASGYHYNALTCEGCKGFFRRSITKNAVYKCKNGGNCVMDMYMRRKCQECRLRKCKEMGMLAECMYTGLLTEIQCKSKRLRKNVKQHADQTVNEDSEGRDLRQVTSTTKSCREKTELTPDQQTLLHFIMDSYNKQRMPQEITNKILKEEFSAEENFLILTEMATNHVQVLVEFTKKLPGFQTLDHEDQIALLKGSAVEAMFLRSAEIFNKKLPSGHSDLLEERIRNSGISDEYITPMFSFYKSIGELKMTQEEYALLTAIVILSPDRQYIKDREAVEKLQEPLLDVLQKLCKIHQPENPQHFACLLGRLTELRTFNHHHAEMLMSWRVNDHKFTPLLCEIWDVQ
Chain of Vitamin D3 receptor (Homo sapiens) (P11473 whole entry, looked up): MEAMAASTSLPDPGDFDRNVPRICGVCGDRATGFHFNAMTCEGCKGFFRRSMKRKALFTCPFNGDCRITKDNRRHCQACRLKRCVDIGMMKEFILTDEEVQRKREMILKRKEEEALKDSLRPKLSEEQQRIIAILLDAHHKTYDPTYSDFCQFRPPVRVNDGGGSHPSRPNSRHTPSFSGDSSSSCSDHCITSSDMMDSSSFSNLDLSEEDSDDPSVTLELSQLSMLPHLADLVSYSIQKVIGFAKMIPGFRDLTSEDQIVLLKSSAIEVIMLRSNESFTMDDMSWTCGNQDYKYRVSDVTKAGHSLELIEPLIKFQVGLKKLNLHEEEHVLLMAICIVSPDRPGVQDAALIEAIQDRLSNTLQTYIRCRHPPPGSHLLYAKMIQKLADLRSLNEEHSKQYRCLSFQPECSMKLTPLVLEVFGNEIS

In the case of `O=C(O)CN1C(=O)c2cccc3cccc(c23)C1=O`, the Potency entry in assay [1], in assay [2], in assay [3], in assay [4] and in assay [5] was “inactive” in each case. Moreover, the outcome in [6] and in [7] was inactive.

For `COC(=O)C1=C(C)NC(C)=C(C(=O)OC(C)(C)CN(C)CCC(c2ccccc2)c2ccccc2)C1c1cccc([N+](=O)[O-])c1` (configuration not stated), the Potency entry in assay [1], in assay [2], in assay [3] and in assay [4] was “inactive” in each case. Also, the outcome in assay [6] and in assay [7] was inactive.

Turning to `CCCCCCCCCCCCCOC(=O)CCSCCC(=O)OCCCCCCCCCCCCC`, the Potency result in assay [1], in assay [2], in assay [3], in assay [4], in [9] and in assay [5] was “inactive” each time. Further, the result in assay [8], in [6] and in assay [7] was inactive.

In the case of `CC(=O)OC(C)C[N+](C)(C)C` (configuration not stated), the Potency result in [1], in [2], in [3], in assay [4] and in assay [5] was “inactive” in each case. The outcome in assay [6] and in [7] was inactive.

For the compound `C1=CCC2CC=CC2C1` (configuration not stated), the Potency entry in assay [1], in [2], in assay [3], in assay [4], in assay [9] and in [5] was “inactive” each time. The result in assay [8], in assay [6] and in [7] was inactive.

As to `CC(=O)c1ccc[nH]1`, the Potency entry in assay [1], in [2], in [3], in [4], in assay [9] and in assay [5] was “inactive” each time. Besides, in [8], the outcome was inactive.

`CCCCC[C@H](O)/C=C/[C@H]1[C@H](O)CC(=O)[C@@H]1C/C=C\CCCC(=O)O`: the Potency entry in assay [1], in [2], in [3], in [4] and in assay [5] was “inactive” each time. The outcome in assay [6] was inactive.

In the case of `CC(C)c1ccc(C(=O)N=C(N)N)cc1S(C)(=O)=O`, the Potency result in assay [1], in assay [2], in assay [3], in [4] and in assay [5] was “inactive” throughout. Besides, the result in [6] and in assay [7] was inactive.

Regarding `CCN(CC)c1cccc(O)c1`, the Potency result in [1], in [2], in assay [3], in [4] and in [5] was “inactive” throughout.

On to `O=c1[nH][nH]c(=O)c2cc([N+](=O)[O-])ccc12`, for which the Potency entry in [1], in assay [2], in [3], in assay [4] and in assay [5] was “inactive” throughout. Moreover, the result in assay [6] and in [7] was inactive.

As for `COc1ccc(CCN(C)CCCN2CCc3cc(OC)c(OC)cc3CC2=O)cc1OC`, the Potency entry in assay [1], in assay [2], in assay [3], in [4] and in [5] was “inactive” in each case.

As for `O=C(Nc1ccc(C(=O)O)c(O)c1)c1ccccc1`, the Potency entry in assay [1], in [2], in assay [3], in assay [4] and in [5] was “inactive” each time. For the same compound, the outcome in [6] and in assay [7] was inactive.

As to `CC1C(C)(C)C2=C(C(=O)CCC2)C1(C)C` (configuration not stated), the Potency result in assay [1], in [2], in assay [3], in assay [4] and in assay [5] was “inactive” each time. In [6], the outcome was inactive.

`O=C1[C@@H]2[C@H]3CC[C@H](C3)[C@@H]2C(=O)N1CCCCN1CCN(c2ncccn2)CC1`: the Potency result in assay [1], in [2], in assay [3], in [4] and in assay [5] was “inactive” in each case. Also, the result in assay [6] was inactive.

Regarding `CC(=O)OCC(=O)[C@@]1(OC(C)=O)[C@@H](C)C[C@H]2[C@@H]3C[C@H](F)C4=CC(=O)C=C[C@]4(C)[C@@]3(F)[C@@H](O)C[C@@]21C`, the Potency result in assay [1], in assay [2], in assay [3], in assay [4] and in assay [5] was “inactive” throughout.

On to `Oc1ccc2c(c1)Cc1ccccc1-2`, for which the Potency entry in assay [1], in assay [2], in assay [3], in assay [4] and in assay [5] was “inactive” each time. In addition, the result in assay [7] was inactive.

As for `O=C(O)/C=C/c1ccc(O)c(O)c1`, the Potency result in assay [1], in assay [2], in assay [3], in assay [4], in [9] and in assay [5] was “inactive” throughout. For the same compound, the outcome in [8] and in assay [7] was inactive.

Turning to `Cc1ccc(Nc2c(F)cccc2Cl)c(CC(=O)O)c1`, the Potency result in [1], in assay [4], in assay [9] and in assay [5] was “inactive” each time. Also, the outcome in [10] and in [8] was inactive.

As for `COC(C)(C)OC`, the Potency entry in assay [1], in assay [4], in [9] and in assay [5] was “inactive” each time. The result in assay [10], in assay [8], in assay [6] and in assay [7] was inactive.

Take `O=C(O)CCC(=O)c1ccc(-c2ccccc2)cc1`: the Potency result in assay [1], in assay [2], in assay [3], in assay [4], in assay [9] and in [5] was “inactive” in each case. Further, the result in assay [8] and in assay [6] was inactive.

Turning to `O=CNNC=O`, the Potency result in [1], in assay [2], in [3], in assay [4] and in assay [5] was “inactive” throughout. Besides, the result in assay [6] and in assay [7] was inactive.

For `O=S(=O)(Cl)c1c(Cl)cccc1Cl`, the Potency entry in assay [1], in [2], in assay [3], in assay [4] and in assay [5] was “inactive” each time.

For the compound `CN(C)CC/C=C1\c2ccccc2Sc2ccc(Cl)cc21`, the Potency is 29.8 µM (active) in assay [1], 13.3 µM (active) in assay [2] and 23.7 µM (active) in assay [4]. Also, the Potency entry in assay [3] is “inactive”. In addition, the outcome in [6] was inactive.

As for `O=C(O)c1cccc(Oc2ccccc2)c1`, the Potency result in assay [1], in assay [2], in assay [3], in [4] and in assay [5] was “inactive” each time.
